Laboratory results from PubChem BioAssay (NCATS).
Records with an inconclusive call do not appear. Calls of active or inactive are those of the source. Unless noted, the call rests on the fitted dose curve; in most records, active means well fitted curve in the direction sought with a large enough effect; inconclusive means small, poorly fitted or top-dose-only effect, or another doubt; inactive means no such curve, though single readings can be large; an effect the other way counts as inactive or inconclusive.

How the values were obtained:
[1] = target: Aldehyde dehydrogenase, mitochondrial (Homo sapiens) (UniProt P05091); experiment: qHTS for Inhibitors of the Aldehyde Dehydrogenase Family (ALDH2) Validation screens (AID 2061302; active means well fitted inhibition curve with a large enough effect; title and protocol of this record describe different tests;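 further: plate controls were DMSO vehicle for no effect and maximal DPI positive control response for full effect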)
[2] = BET inhibitor-based combinations targeting novel dependencies in MECOM-rearranged (r) AML: OCI-AML3 cell line (AID 2202232); settings: Potency: OCI-AML3 viability; further: nearly all actives have a fitted effect of over 35% in size; further: potency means the concentration at half of the fitted maximal effect
Method in brief: (§1)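 AML cell lines seeded at 500 cells/well, treated with 11-point dose curves for 48 h. Viability by CellTiter-Glo luminescence, normalised to DMSO and empty wells; activity expressed as AUC and per-cell-line Z-transformed AUC.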

[3] = BET inhibitor-based combinations targeting novel dependencies in MECOM-rearranged (r) AML: MV-4-11 cell line (AID 2202233); further: nearly all actives have a fitted effect of over 45% in size; further: potency means the concentration at half of the fitted maximal effect
Method in brief: (§2)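 Cells at 500/well were exposed for 48 hr to MIPE v5.0 drugs as 11-point dose curves. Viability was read by CellTiter-Glo luminescence and normalized to DMSO and empty-well controls. Activity was expressed as AUC and per-cell-line Z-AUC.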

[4] = BET inhibitor-based combinations targeting novel dependencies in MECOM-rearranged (r) AML: UCSD-AML1 cell line (AID 2202235); further: nearly all actives have a fitted effect of over 40% in size; further: potency means the concentration at half of the fitted maximal effect
Method in brief: as §2

[5] = BET inhibitor-based combinations targeting novel dependencies in MECOM-rearranged (r) AML: AML-191 cell line (AID 2202236; further: nearly all actives have a fitted effect of over 35% in size; further: potency means the concentration at half of the fitted maximal effect)
Method in brief: as §1

[6] = target: Aldehyde dehydrogenase, mitochondrial (Homo sapiens) (UniProt P05091); experiment: qHTS for Inhibitors of the Aldehyde Dehydrogenase Family (ALDH2) Confirmatory screens (AID 2061303; active means well fitted inhibition curve with a large enough effect; title and protocol of this record describe different tests; further: on the % scale 0 is the no-effect control and ±100 the full control effect; nearly all actives have a fitted effect of over 45% in size)
[7] = BET inhibitor-based combinations targeting novel dependencies in MECOM-rearranged (r) AML: SET-2 cell line (AID 2202231); settings: SET-2 AML cells viability, CellTiter-Glo luminescence, 48 h; viability: stronger effect = lower value, series mostly up to about 46 µM;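 further: plate controls were DMSO treated cells for no effect and wells without cells for full effect; nearly all actives have a fitted effect of over 35% in size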
Method in brief: as §1

[8] = BET inhibitor-based combinations targeting novel dependencies in MECOM-rearranged (r) AML: HNT-34 cell line (AID 2202234); further: nearly all actives have a fitted effect of over 35% in size; further: potency means the concentration at half of the fitted maximal effect
Method in brief: as §2

[9] = BET inhibitor-based combinations targeting novel dependencies in MECOM-rearranged (r) AML: AML-194 cell line (AID 2202237;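 further: plate controls were vehicle wells for no effect and wells without cells for full effect; nearly all actives have a fitted effect of over 40% in size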)
Method in brief: as §1

[10] = target: Retinaldehyde dehydrogenase 3 (Homo sapiens) (UniProt P47895); experiment: qHTS for Inhibitors of the Aldehyde Dehydrogenase Family (ALDH1A3) Validation screen (AID 2061312); further: on the % scale 0 is the no-effect control and ±100 the full control effect; nearly all actives have a fitted effect of over 45% in size
[11] = target: Retinaldehyde dehydrogenase 3 (Homo sapiens) (UniProt P47895); experiment: qHTS for Inhibitors of the Aldehyde Dehydrogenase Family (ALDH1A3) Primary screen (AID 2061315);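 further: plate controls were DMSO vehicle for no effect and reference inhibitor for full effect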
[12] = qHTS for Inhibitors of the Aldehyde Dehydrogenase Family (ALDH1A2, ALDH1A3, ALDH2, ALDH3A1) (AID 2061307); further: on the % scale 0 is the no-effect control and ±100 the full control effect; nearly all actives have a fitted effect of over 50% in size
[13] = target: Aldehyde dehydrogenase, mitochondrial (Homo sapiens) (UniProt P05091); experiment: qHTS for Inhibitors of the Aldehyde Dehydrogenase Family (ALDH2) Primary screen (AID 2061308);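 further: plate controls were vehicle for no effect and reference inhibitor for full effect; nearly all actives have a fitted effect of over 55% in size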
[14] = target: Retinaldehyde dehydrogenase 3 (Homo sapiens) (UniProt P47895); experiment: qHTS for Inhibitors of the Aldehyde Dehydrogenase Family (ALDH1A3) Confirmatory screens (AID 2061311); further: on the % scale 0 is the no-effect control and ±100 the full control effect; nearly all actives have a fitted effect of over 60% in size
[15] = target: Retinal dehydrogenase 2 (Homo sapiens) (UniProt O94788); experiment: qHTS for Inhibitors of the Aldehyde Dehydrogenase Family (ALDH1A2) Confirmation screens (AID 2061314); further: on the % scale 0 is the no-effect control and ±100 the full control effect; nearly all actives have a fitted effect of over 65% in size
[16] = target: Aldehyde dehydrogenase 1A1 (Homo sapiens) (UniProt P00352); experiment: qHTS for Inhibitors of the Aldehyde Dehydrogenase Family (ALDH1A1) Confirmatory screens (AID 2061316); further: on the % scale 0 is the no-effect control and ±100 the full control effect; nearly all actives have a fitted effect of over 65% in size

COc1cc2c(c(OC)c1OC)-c1ccc(OC)c(=O)cc1[C@@H](NC(C)=O)CC2
inactive: Potency [1]
active: Potency [2] 29.5 nM | Potency [3] 37.2 nM | Potency [4] 41.7 nM | Potency [5] 33.2 nM

O=c1c2nc(-c3ccc(F)cc3)ccc2ncn1Cc1ccccn1
inactive: Potency [6]

CN(C)CCOC(c1ccccc1)c1ccccc1
inactive: Potency [1] | viability [7] 105% | Potency [2] | Potency [3] | Potency [8] | Potency [4] | Potency [5] | Potency [9]

CC(=O)OCC(CCn1cnc2cnc(N)nc21)COC(C)=O
inactive: Potency [1] | Potency [10] | viability [7] 121% | Potency [2] | Potency [3] | Potency [4]

COc1ccc(CC(=O)NCCNC(=O)c2ccc(-c3cccc(C(F)(F)F)c3)cc2)cc1
inactive: Potency [6]

O=c1c2nc(Nc3cccc(F)c3)ccc2ncn1-c1cccnc1
inactive: Potency [6]

CCC1(c2ccccc2)C(=O)NCNC1=O
inactive: Potency [1] | Potency [10] | viability [7] 109% | Potency [3] | Potency [8] | Potency [4] | Potency [9]

NC[C@H](O)c1ccc(O)c(O)c1
inactive: Potency [1] | Potency [11] | viability [7] 116% | Potency [2] | Potency [3] | Potency [8] | Potency [4] | Potency [5] | Potency [9]

CCC1(C)CC(=O)NC1=O (stereo not drawn)
inactive: Potency [1] | Potency [10] | viability [7] 115% | Potency [2] | Potency [3] | Potency [8] | Potency [4] | Potency [5] | Potency [9]

CCCC(CCC)C(=O)O
inactive: Potency [1] | Potency [10] | viability [7] 112% | Potency [2] | Potency [3] | Potency [8] | Potency [4] | Potency [5] | Potency [9]

O=c1[nH]cnc2[nH]ncc12
inactive: Potency [1] | Potency [10] | viability [7] 124% | Potency [2] | Potency [4] | Potency [5] | Potency [9]
active: Potency [8] 1.3 nM

Cn1c(=O)c2[nH]cnc2n(C)c1=O
inactive: Potency [1] | Potency [10] | viability [7] 117% | Potency [2] | Potency [8] | Potency [4] | Potency [5] | Potency [9]

CCc1c(C)sc(NC(=O)c2cc(-c3ccc(OC)cc3)on2)c1C#N
inactive: Potency [6]

O=C(C1CCCCC1)N1CC(=O)N2CCc3ccccc3C2C1 (stereo not drawn)
inactive: Potency [1] | Potency [10] | viability [7] 120% | Potency [2] | Potency [3] | Potency [8] | Potency [4] | Potency [5] | Potency [9]

N[C@@H](Cc1c[nH]c2ccc(O)cc12)C(=O)O
inactive: Potency [1] | Potency [10] | viability [7] 98.1% | Potency [2] | Potency [3] | Potency [4] | Potency [9]

CN1C2CCC1CC(OC(=O)C(CO)c1ccccc1)C2 (stereo not drawn)
inactive: Potency [1] | Potency [10] | viability [7] 89.7% | Potency [8] | Potency [4] | Potency [5] | Potency [9]

COc1ccc(N2Cc3cccc(C(=O)O)c3C2=O)c(OC)c1
inactive: Potency [6] | Potency [12] | Potency [13] | Potency [14] | Potency [15] | Potency [11] | Potency [16]
